Among all 360,000 compounds or so, about 1,700 (0.47%) were called active. Rule as the data show it: active = activation above about 15%; inactive = the rest. Only a selection was taken, and actives are over-represented in it overall.
Assay: counter-screen for M1 agonists: effect in parental CHO-K1 cells (AID 602248);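 also: untransfected CHO-K1 host cells lacking M1 receptor as counterscreen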
Conditions: Fluo-8 calcium fluorescence, at 3 µM, stronger effect = higher value, scaled to maximal ATP response, vehicle zero

SMILES | activation
Cc1cc(OCC(=O)NC2CCN(C)CC2)ccc1[N+](=O)[O-] | 23.7% (active)
CC(C)(C)S(=O)(=O)N1Cc2cc(CO)cc(CCO)c2[C@H]1CCO | 0.36% (inactive)
O=c1c2ccccc2c(-c2ccc(Br)cc2)nn1Cc1ccccc1 | 0.4% (inactive)
COc1ccc(CCNC(=O)CSc2nnc3ccc(-c4ccncc4)nn23)cc1 | 0.28% (inactive)
Cc1ccc(C(=O)N2CCC(n3nccc3NC(=O)Nc3cccc(F)c3)CC2)cn1 | 1.73% (inactive)
COc1ccccc1CNc1nc(Nc2ccccc2Cl)c2sccc2n1 | 7.11% (inactive)
CC(=O)c1ccccc1NC(=O)COC(=O)C1COc2ccccc2O1 (configuration not stated) | 0.64% (inactive)
CCCOc1ccc(N2CC(C(=O)Nc3ccccn3)CC2=O)cc1 (configuration not stated) | -0.06% (inactive)
Cn1c(SCC(=O)N2CCOCC2)nnc1-c1ccc2ncccc2c1 | 0.63% (inactive)
O=C(CCCOc1ccccc1)Nc1cccc(C(=O)O)c1 | 0.45% (inactive)
COc1ccccc1N1CCN(C(=O)c2cn(-c3ccccc3)nc2-c2cccnc2)CC1 | 4.25% (inactive)
C=CCNC(=O)/C=C/c1ccc(C(C)C)cc1 | -0.17% (inactive)
c1ccc(C(=NNc2nc3ccccc3s2)c2ccccn2)cc1 | 15.9% (active)
CC(=O)c1ccc(NC(=O)CSC(=S)N2CCCC2)cc1 | 1.41% (inactive)
O=C(NCc1cn2ccsc2n1)Nc1cccc(Cl)c1 | 0.23% (inactive)
Cc1scc(C(=O)NNC(=S)NCc2ccccc2)c1C | 1.16% (inactive)
COc1ccc(Br)cc1CN(C)CC(=O)Nc1cc(Cl)cc(Cl)c1 | 18.5% (active)
CCOC(=O)C1CCN(Cc2ccc(-c3ccccc3)cc2)CC1 | 2.64% (inactive)
COc1ccc(C(C)NC(=O)C23CC4CC(CC(C4)C2)C3)cc1 (configuration not stated) | -0.13% (inactive)

SMILES | activation
O=C(CSc1nncn1-c1cccnc1)N1CCOCC1 | 0.39% (inactive)
O=C(COc1ccc(F)cc1Br)NCC1COc2ccccc2O1 (configuration not stated) | 0.07% (inactive)
COC(=O)c1ccc(SCc2ccccc2)nc1 | -0.21% (inactive)
CC(C)(C)C(=O)NNC(=O)c1ccc(Oc2cc(Cl)cc(Cl)c2)o1 | 0.25% (inactive)
COc1cc(OC)cc(C(=O)OCC(=O)Nc2sccc2C(N)=O)c1 | 9.07% (inactive)
COc1ccccc1S(=O)(=O)c1c(C)cc(C)[nH]c1=O | 0.65% (inactive)
COC(=O)COc1ccc2c(=O)c(Oc3ccccc3Br)coc2c1 | 0.1% (inactive)
CCn1c(CNC(=O)c2cc(OC)c(OC)c(OC)c2)cc2cc(C)ccc21 | 20.6% (active)
CC(C)CCN1C(=O)c2ccc(C(=O)Nc3cccc(S(N)(=O)=O)c3)cc2C1=O | 1.4% (inactive)
O=C(OCc1ccccc1)N1CCC2CC1c1ccc(-c3ccc4c(c3)OCO4)cc12 (configuration not stated) | 1.17% (inactive)
COc1ccccc1CCC(=O)NNC(=O)c1ccncc1 | 0.44% (inactive)
CCOc1ccc(NS(=O)(=O)c2ccc(C(=O)NC3CCN(Cc4ccccc4)CC3)cc2)cc1 | 15.3% (active)
CCCc1nc(-c2ccccc2O)n(-c2ccccc2)n1 | -0.09% (inactive)
COc1cncc(-c2cnc3sc(NCCc4ccccn4)nn23)c1 | 0.67% (inactive)
CCCCc1ccc(S(N)(=O)=O)cc1 | 1.03% (inactive)
Cc1ccc(S(=O)(=O)N2CCCC(C(=O)N3CCN(C)CC3)C2)cc1 (configuration not stated) | 1.9% (inactive)
O=C(c1c(Cl)cccc1Cl)N1CCN(c2cccc3[nH]ccc23)CC1 | 2.17% (inactive)
Cc1nn(CCOc2ccccc2)c(=O)n1-c1ccccc1F | 0.58% (inactive)
COc1ccc(S(=O)(=O)NNC(=O)Nc2ccc(C)cc2)c(OC)c1 | 0.08% (inactive)

SMILES | activation
COc1cc(NC(=O)Nc2ccc(C)cc2)cc([N+](=O)[O-])c1 | 15.6% (active)
CCN(Cc1nc2ccccc2c(=O)[nH]1)Cc1cc(=O)oc2cc(C)c(C)cc12 | 2.83% (inactive)
O=C(Cc1ccc(Cl)cc1)NC(=S)Nc1ccccc1O | 29.2% (active)
O=C(Nc1ncc([N+](=O)[O-])s1)C1COc2ccccc2O1 (configuration not stated) | 15.9% (active)
CC(C)CNC(=S)NNC(=O)c1ccccc1OC(F)F | 0.18% (inactive)
CC(C)(c1ccccc1)c1ccc(OCCN2CCCC2)cc1 | 1.86% (inactive)
Cc1cc(CN(C)C(=O)c2cc(COc3ccc(C)c(C)c3)on2)n[nH]1 | 1.86% (inactive)
CC(OC(=O)CN1C(=O)C2CCCCC2C1=O)C(=O)Nc1ncc(Cl)cc1Cl (configuration not stated) | 0.87% (inactive)
C[C@H](CO)N1C[C@H](C)[C@@H](CN(C)S(=O)(=O)c2ccc(Oc3ccccc3)cc2)OCc2cn(nn2)CCCC1=O | 0.23% (inactive)
CC(=O)NC(=S)NNC(=O)c1ccc(Br)cc1 | -0.94% (inactive)
Cc1nn(C(C)C(=O)N2CCOCC2)c(=O)c2nn(-c3ccccc3)c(C)c12 (configuration not stated) | 2.09% (inactive)
O=C(CSc1nnc(CN2CCCC2)n1-c1ccc(F)cc1)c1ccc2c(c1)OCO2 | 1.52% (inactive)
CCCOc1cc(C)c(S(=O)(=O)n2nnc3ccccc32)cc1C | 0.16% (inactive)
O=C(O)CCCC(=O)Nc1ccc(Oc2cccc(C(F)(F)F)c2)nc1 | 0.38% (inactive)
C=CCSc1nsc(NC(=O)Nc2cccc(C(C)=O)c2)n1 | 15.8% (active)
COC(=O)c1cnc(Nc2cc(C)ccc2OC)c2ccccc12 | 1.12% (inactive)
COc1ccc(C(=O)NNC(=S)NC(=O)c2ccccc2)cc1 | 38.2% (active)
O=C(CSc1ccc(-c2ccco2)nn1)Nc1cccc(F)c1 | 16.7% (active)
Cc1c(NS(=O)(=O)c2cc(C(=O)NCCc3ccc(F)cc3)cc(Cl)c2Cl)c(=O)n(-c2ccccc2)n1C | -0.45% (inactive)

From PubChem BioAssay AID602248 (The Scripps Research Institute Molecular Screening Center, 2012)
